Hit rate of the full screen: of about 5,500 compounds, about 2,000 (36%) were called active. Inconclusive results (about 18%) are left out. Cut-off read from the data, not from the text of the source: active = normalized growth mostly below about 0.91 (no sharp cut-off); inconclusive = no clear call, values can overlap the other calls; inactive = mostly above about 0.92. The list shows a part of the results.
Assay: chemical genetic growth profiling, strain panel (AID 1159580);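 note: tested at 20 µM; growth read once vehicle control cultures reached saturation at 30 °C; 1 = growth at the plate median or of vehicle wells; lower values mean less growth of the strain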
Conditions: S. cerevisiae deletion strains, growth OD

Measured: normalized growth

CC1=CC(=O)c2c(O)cccc2C1=O
active: locus YAL021C, strain ccr4, hits give low values 0.0614 | locus YAL026C, strain drs2, hits give low values 0.0573 | locus YAL030W, strain snc1, hits give low values 0.0538 | locus YBL061C, strain skt5, hits give low values 0.0578 | locus YBR009C, strain hhf1, hits give low values 0.0566 | locus YBR023C, strain chs3, hits give low values 0.0593 | locus YBR171W, strain sec66, hits give low values 0.0747 | locus YBR231C, strain swc5, hits give low values 0.0608 | locus YBR279W, strain paf1, hits give low values 0.0613 | locus YCL011C, strain gbp2, hits give low values 0.053 | locus YCL016C, strain dcc1, hits give low values 0.0629 | locus YCL069W, strain vba3, hits give low values 0.058 | locus YCR088W, strain abp1, hits give low values 0.0593 | locus YDL005C, strain med2, hits give low values 0.0698 | locus YDL040C, strain nat1, hits give low values 0.073 | locus YDR001C, strain nth1, hits give low values 0.0551 | locus YDR069C, strain doa4, hits give low values 0.0589 | locus YDR137W, strain rgp1, hits give low values 0.103 | locus YDR159W, strain sac3, hits give low values 0.139 | locus YDR195W, strain ref2 0.132 | locus YDR297W, strain sur2, hits give low values 0.0527 | locus YDR334W, strain swr1, hits give low values 0.063 | locus YDR335W, strain msn5, hits give low values 0.0594 | locus YDR392W, strain spt3, hits give low values 0.0748 | locus YEL003W, strain gim4, hits give low values 0.0513 | locus YEL037C, strain rad23, hits give low values 0.0601 | locus YEL061C, strain CIN8 (second series), hits give low values 0.0564 | locus YER015W, strain faa2, hits give low values 0.0571 | locus YER016W, strain bim1, hits give low values 0.0586 | locus YER111C, strain swi4, hits give low values 0.71 | locus YER155C, strain BEM2 (second series), hits give low values 0.0832 | locus YFR010W, strain ubp6, hits give low values 0.0636 | locus YGL167C, strain pmr1, hits give low values 0.071 | locus YGL173C, strain kem1, hits give low values 0.0648 | locus YGL227W, strain vid30, hits give low values 0.0587 | locus YGL240W, strain doc1, hits give low values 0.0736 | locus YGL253W, strain hxk2, hits give low values 0.0519 | locus YHR013C, strain ard1, hits give low values 0.101 | locus YHR027C, strain rpn1, hits give low values 0.0589 | locus YHR030C, strain SLT2, hits give low values 0.108 | locus YHR079C, strain IRE1, hits give low values 0.123 | locus YHR142W, strain chs7, hits give low values 0.0661 | locus YJL092W, strain hpr5, hits give low values 0.061 | locus YJL095W, strain BCK1 (second series), hits give low values 0.0545 | locus YJL095W, strain BCK1, hits give low values 0.133 | locus YJL115W, strain asf1, hits give low values 0.0773 | locus YJL129C, strain trk1, hits give low values 0.653 | locus YJL154C, strain vps35, hits give low values 0.0541 | locus YJL164C, strain tpk1, hits give low values 0.0572 | locus YJL166W, strain qcr8, hits give low values 0.0557 | locus YJL187C, strain SWE1, hits give low values 0.0545 | locus YJR066W, strain TOR1, hits give low values 0.00113 | locus YKL160W, strain elf1, hits give low values 0.0646 | locus YKR026C, strain gcn3, hits give low values 0.0585 | locus YKR091W, strain srl3, hits give low values 0.0562 | locus YLL001W, strain dnm1, hits give low values 0.0574 | locus YLL026W, hits give low values 0.0541 | locus YLL041C, strain sdh2, hits give low values 0.0519 | locus YLR027C, strain aat2, hits give low values 0.0528 | locus YLR113W, strain HOG1, hits give low values 0.191 | locus YLR221C, strain rsa3, hits give low values 0.054 | locus YLR258W, strain gsy2, hits give low values 0.056 | locus YLR262C, strain YPT6 (second series), hits give low values 0.0717 | locus YLR320W, strain mms22, hits give low values 0.0755 | locus YLR342W, strain FKS1, hits give low values 0.0621 | locus YLR357W, strain rsc2, hits give low values 0.113 | locus YLR370C, strain arc18, hits give low values 0.0568 | locus YLR384C, strain iki3, hits give low values 0.0609 | locus YML120C, strain ndi1, hits give low values 0.0584 | locus YMR058W, strain fet3, hits give low values 0.0576 | locus YMR125W, strain sto1, hits give low values 0.0728 | locus YMR129W, hits give low values 0.0547 | locus YMR205C, strain PFK2, hits give low values 0.0815 | locus YMR231W, strain pep5, hits give low values 0.0627 | locus YNL071W, strain lat1, hits give low values 0.0579 | locus YNL183C, strain NPR1, hits give low values 0.000686 | locus YNL209W, strain ssb2, hits give low values 0.0563 | locus YNL248C, strain rpa49, hits give low values 0.0708 | locus YNL322C, strain KRE1 (second series), hits give low values 0.062 | locus YNR049C, strain mso1, hits give low values 0.0527 | locus YOR001W, strain rrp6, hits give low values 0.065 | locus YOR070C, strain gyp1, hits give low values 0.0567 | locus YOR080W, strain dia2, hits give low values 0.1 | locus YOR083W, strain WHI5, hits give low values 0.0584 | locus YOR106W, strain vam3, hits give low values 0.0629 | locus YOR231W, strain MKK1, hits give low values 0.115 | locus YOR265W, strain rbl2, hits give low values 0.0542 | locus YOR270C, strain vph1, hits give low values 0.0962 | locus YPL051W, strain arl3, hits give low values 0.0583 | locus YPL078C, strain atp4, hits give low values 0.163 | locus YPL106C, strain sse1, hits give low values 0.0924 | locus YPL240C, strain hsp82, hits give low values 0.0548 | locus YPL256C, strain CLN2, hits give low values 0.128
inactive: locus YOR290C, strain snf2, hits give low values 0.906
